What was measured:
Assay in all cases: DAPPL (digital affinity profiling via proximity ligation, sequencing); 10 mM Tris-HCl pH 7.5, 50 mM NaCl, 1 mM DTT, 4% glycerol, room temperature, 30 min; GST-TFs on glutathione beads, 16-mer random dsDNA library, 0.1% formaldehyde crosslink after washing; high values mean tight binding
FLI1 = biological target: T1, FLI1 (Homo sapiens, UniProt Q01543 1-452); settings: protein: recombinant; tags: N-terminal GST; dsDNA, one strand shown
T1 sequence: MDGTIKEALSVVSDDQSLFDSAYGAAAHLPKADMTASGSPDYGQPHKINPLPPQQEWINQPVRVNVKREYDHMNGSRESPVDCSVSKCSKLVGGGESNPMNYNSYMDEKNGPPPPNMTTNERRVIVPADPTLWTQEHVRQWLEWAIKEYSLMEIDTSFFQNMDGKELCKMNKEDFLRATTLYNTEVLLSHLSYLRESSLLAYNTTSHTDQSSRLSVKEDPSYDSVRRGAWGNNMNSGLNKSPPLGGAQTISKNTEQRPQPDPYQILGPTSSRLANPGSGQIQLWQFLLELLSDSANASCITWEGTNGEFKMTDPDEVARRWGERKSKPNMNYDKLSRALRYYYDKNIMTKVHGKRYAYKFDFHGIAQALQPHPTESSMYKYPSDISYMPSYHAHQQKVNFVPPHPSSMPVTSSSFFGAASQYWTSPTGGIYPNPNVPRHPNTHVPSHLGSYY
Procedure, shortened: (§1)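 GST fusions of human transcription factors were expressed in yeast and captured with glutathione beads. Once given DNA barcodes and pooled alongside a tag-only sample, they were incubated for 30 min at room temperature with 200 nmole of a random double-stranded 16-mer DNA library in Tris/NaCl/DTT/glycerol buffer, then washed, crosslinked (0.1% formaldehyde), proximity-ligated, PCR-amplified and sequenced on an Illumina NextSeq500. The binding signal of each hexamer is its read frequency for a factor divided by its frequency for the tag-only sample.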

ELK1 = biological target: T2, ELK1 (Homo sapiens, UniProt P19419 1-428); settings: protein: recombinant; tags: N-terminal GST; dsDNA, one strand shown
T2 sequence: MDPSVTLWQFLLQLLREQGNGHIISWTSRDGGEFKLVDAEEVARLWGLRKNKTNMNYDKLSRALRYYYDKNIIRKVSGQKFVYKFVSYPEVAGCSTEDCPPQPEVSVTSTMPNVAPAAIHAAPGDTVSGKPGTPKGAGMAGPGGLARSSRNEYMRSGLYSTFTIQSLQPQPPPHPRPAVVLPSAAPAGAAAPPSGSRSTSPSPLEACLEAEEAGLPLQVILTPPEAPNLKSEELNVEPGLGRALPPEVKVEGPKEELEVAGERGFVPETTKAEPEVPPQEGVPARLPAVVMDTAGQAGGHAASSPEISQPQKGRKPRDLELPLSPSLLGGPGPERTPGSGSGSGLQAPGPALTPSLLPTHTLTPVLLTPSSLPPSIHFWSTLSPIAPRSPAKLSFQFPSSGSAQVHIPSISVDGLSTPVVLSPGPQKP
Procedure, shortened: as §1

GABPA = biological target: T3, GABPA (Homo sapiens, UniProt Q06546 1-454); settings: protein: recombinant; tags: N-terminal GST; dsDNA, one strand shown
T3 sequence: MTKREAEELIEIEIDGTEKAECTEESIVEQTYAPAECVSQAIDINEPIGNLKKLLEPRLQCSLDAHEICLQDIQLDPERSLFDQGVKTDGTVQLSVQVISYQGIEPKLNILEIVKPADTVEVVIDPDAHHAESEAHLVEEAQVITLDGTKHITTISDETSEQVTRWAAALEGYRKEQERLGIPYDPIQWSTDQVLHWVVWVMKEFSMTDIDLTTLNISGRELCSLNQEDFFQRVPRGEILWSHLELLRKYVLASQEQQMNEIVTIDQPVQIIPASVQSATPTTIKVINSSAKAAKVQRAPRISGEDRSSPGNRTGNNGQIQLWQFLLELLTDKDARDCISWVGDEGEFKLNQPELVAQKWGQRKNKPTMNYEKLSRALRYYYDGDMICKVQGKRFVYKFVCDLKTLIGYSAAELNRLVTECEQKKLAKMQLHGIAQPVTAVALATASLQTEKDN
Procedure, shortened: as §1

ERG = biological target: T4, ERG (Homo sapiens, UniProt P11308 1-479); settings: protein: recombinant; tags: N-terminal GST; dsDNA, one strand shown
T4 sequence: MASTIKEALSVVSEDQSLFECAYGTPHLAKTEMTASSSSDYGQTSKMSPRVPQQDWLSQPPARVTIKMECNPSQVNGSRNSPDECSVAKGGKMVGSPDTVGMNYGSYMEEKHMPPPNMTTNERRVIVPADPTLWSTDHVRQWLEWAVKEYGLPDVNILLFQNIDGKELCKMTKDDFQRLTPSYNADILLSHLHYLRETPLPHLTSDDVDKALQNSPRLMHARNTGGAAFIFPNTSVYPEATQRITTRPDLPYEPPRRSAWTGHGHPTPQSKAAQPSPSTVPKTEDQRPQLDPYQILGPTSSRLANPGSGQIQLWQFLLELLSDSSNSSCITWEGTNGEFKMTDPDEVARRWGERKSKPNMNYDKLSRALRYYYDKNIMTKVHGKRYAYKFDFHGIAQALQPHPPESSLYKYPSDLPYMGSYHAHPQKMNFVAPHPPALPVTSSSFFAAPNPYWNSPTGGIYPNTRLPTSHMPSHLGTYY
Procedure, shortened: as §1

ELF1 = ELF1 (Homo sapiens, UniProt P32519 1-619); settings: protein: recombinant; tags: N-terminal GST; dsDNA, one strand shown
Chain of ELF1 (P32519 whole entry): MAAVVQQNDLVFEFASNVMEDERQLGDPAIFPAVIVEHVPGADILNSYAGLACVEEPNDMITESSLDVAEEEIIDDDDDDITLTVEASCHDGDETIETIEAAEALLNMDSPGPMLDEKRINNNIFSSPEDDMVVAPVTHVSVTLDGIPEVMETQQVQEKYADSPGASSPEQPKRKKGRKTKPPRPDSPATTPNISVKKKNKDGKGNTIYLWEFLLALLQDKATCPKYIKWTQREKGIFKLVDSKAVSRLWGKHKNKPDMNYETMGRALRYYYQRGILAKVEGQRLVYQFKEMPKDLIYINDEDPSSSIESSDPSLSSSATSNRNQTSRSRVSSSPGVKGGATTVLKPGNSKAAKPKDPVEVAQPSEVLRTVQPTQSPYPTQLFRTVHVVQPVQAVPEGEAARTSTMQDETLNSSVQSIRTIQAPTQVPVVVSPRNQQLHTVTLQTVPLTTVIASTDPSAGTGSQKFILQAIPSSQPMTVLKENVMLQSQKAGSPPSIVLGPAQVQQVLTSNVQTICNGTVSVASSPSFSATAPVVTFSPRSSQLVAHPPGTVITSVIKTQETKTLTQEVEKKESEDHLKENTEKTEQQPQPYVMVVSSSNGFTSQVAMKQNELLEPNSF
Procedure, shortened: as §1

EHF = biological target: T5, EHF (Homo sapiens, UniProt Q9NZC4 1-300); settings: protein: recombinant; tags: N-terminal GST; dsDNA, one strand shown
T5 sequence: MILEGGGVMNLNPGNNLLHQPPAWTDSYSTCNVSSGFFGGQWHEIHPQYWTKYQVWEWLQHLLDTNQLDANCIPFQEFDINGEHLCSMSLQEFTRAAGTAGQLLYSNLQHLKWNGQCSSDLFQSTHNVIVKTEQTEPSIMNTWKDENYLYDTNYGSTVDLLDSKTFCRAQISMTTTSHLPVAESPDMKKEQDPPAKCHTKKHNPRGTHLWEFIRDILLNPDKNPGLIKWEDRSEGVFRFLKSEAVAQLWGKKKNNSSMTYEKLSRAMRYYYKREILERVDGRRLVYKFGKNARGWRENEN
Procedure, shortened: as §1

SPI1 = SPI1 (Homo sapiens, UniProt P17947 1-270); settings: protein: recombinant; tags: N-terminal GST; dsDNA, one strand shown
Procedure, shortened: as §1

SPIB = SPIB (Homo sapiens, UniProt Q01892 1-262); settings: protein: recombinant; tags: N-terminal GST; dsDNA, one strand shown
Chain of SPIB (Q01892 whole entry): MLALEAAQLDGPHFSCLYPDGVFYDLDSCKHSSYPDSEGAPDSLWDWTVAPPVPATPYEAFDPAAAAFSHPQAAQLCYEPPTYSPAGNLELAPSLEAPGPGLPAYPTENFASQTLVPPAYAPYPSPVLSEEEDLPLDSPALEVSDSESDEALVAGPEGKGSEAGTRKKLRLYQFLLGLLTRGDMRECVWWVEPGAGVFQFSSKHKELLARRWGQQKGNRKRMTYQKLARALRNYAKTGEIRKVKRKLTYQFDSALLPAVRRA
Procedure, shortened: as §1

ELK3 = biological target: T6, ELK3 (Homo sapiens, UniProt P41970 1-407); settings: protein: recombinant; tags: N-terminal GST; dsDNA, one strand shown
T6 sequence: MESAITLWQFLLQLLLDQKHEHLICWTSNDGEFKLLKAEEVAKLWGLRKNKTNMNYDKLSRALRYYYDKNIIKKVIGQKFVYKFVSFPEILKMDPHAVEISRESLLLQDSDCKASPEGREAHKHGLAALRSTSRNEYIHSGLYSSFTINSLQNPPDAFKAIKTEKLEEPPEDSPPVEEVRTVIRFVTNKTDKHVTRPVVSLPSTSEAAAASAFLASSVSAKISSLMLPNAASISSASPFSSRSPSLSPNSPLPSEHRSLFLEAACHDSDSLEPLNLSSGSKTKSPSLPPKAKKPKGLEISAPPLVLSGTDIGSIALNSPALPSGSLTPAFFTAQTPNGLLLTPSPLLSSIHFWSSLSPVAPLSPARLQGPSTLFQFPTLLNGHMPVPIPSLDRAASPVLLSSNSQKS
Procedure, shortened: as §1

FEV = biological target: T7, FEV (Homo sapiens, UniProt Q99581 1-238); settings: protein: recombinant; tags: N-terminal GST; dsDNA, one strand shown
T7 sequence: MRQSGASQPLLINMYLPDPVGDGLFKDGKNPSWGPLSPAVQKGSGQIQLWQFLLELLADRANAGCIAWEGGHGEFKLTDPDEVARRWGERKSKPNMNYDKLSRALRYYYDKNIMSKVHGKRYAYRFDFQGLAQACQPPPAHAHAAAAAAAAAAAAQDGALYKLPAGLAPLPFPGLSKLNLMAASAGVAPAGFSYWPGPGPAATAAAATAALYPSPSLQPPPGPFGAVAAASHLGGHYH
Procedure, shortened: as §1

ETV5 = ETV5 (Homo sapiens, UniProt P41161 1-510); settings: protein: recombinant; tags: N-terminal GST; dsDNA, one strand shown
Chain of ETV5 (P41161 whole entry): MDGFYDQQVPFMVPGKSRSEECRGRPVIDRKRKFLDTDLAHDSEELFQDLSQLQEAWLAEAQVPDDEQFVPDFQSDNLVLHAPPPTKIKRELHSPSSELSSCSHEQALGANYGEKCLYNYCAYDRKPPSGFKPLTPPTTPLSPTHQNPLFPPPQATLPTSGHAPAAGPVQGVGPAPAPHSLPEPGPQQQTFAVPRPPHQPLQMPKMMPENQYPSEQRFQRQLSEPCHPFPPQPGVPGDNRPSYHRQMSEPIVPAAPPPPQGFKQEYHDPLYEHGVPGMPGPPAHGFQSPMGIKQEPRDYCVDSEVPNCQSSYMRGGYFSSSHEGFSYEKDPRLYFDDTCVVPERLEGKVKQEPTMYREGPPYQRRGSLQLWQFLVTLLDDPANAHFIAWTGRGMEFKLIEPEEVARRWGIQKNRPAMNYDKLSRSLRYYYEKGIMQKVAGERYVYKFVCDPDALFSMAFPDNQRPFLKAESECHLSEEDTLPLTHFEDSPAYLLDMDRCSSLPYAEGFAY
Procedure, shortened: as §1

HSF1 = HSF1 (Homo sapiens, UniProt Q00613 1-529); settings: protein: recombinant; tags: N-terminal GST; chain copies: 3; dsDNA, one strand shown
Chain of HSF1 (Q00613 whole entry): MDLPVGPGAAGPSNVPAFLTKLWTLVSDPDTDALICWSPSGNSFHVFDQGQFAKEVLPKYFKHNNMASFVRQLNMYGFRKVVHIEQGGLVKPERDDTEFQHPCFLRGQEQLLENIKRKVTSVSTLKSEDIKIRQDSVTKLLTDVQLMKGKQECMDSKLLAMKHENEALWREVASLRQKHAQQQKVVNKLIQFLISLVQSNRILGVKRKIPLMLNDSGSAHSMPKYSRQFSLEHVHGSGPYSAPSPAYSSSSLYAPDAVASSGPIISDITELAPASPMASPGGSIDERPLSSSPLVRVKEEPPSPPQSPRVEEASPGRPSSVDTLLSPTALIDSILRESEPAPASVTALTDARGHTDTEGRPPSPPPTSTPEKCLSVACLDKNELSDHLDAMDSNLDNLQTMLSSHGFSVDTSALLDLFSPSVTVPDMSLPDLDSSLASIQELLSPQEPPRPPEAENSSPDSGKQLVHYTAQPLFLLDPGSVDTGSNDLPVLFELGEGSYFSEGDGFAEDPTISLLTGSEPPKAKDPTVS
Procedure, shortened: as §1

SPIC = biological target: T8, SPIC (Homo sapiens, UniProt Q8N5J4 1-248); settings: protein: recombinant; tags: N-terminal GST; dsDNA, one strand shown
T8 sequence: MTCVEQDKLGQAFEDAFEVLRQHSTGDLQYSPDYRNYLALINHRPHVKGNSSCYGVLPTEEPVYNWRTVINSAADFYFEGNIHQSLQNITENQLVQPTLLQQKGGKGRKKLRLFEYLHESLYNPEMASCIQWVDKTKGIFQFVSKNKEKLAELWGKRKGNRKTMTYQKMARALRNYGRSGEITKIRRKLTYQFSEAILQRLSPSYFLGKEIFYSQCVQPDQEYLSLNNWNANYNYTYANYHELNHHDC
Procedure, shortened: as §1

ELF4 = ELF4 (Homo sapiens, UniProt Q99607 1-663); settings: protein: recombinant; tags: N-terminal GST; dsDNA, one strand shown
Chain of ELF4 (Q99607 whole entry): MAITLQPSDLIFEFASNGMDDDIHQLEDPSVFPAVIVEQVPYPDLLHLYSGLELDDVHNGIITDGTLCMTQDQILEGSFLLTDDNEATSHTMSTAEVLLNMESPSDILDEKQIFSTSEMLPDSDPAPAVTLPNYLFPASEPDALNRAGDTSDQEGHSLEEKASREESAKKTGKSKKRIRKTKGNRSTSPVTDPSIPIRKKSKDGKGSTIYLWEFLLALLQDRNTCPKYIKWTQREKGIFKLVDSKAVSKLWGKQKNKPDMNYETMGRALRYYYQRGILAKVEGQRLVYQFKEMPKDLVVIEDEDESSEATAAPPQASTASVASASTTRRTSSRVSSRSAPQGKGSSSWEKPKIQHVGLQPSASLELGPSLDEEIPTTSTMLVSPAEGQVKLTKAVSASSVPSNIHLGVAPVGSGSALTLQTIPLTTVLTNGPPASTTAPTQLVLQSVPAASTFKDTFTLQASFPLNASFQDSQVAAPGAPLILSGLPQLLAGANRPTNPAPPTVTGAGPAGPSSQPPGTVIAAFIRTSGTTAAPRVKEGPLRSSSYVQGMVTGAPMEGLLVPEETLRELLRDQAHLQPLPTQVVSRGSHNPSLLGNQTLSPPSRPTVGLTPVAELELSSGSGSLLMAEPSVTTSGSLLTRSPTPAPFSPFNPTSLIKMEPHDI
Procedure, shortened: as §1

ELK4 = biological target: T9, ELK4 (Homo sapiens, UniProt P28324-2 1-405); settings: protein: recombinant; tags: N-terminal GST; dsDNA, one strand shown
T9 sequence: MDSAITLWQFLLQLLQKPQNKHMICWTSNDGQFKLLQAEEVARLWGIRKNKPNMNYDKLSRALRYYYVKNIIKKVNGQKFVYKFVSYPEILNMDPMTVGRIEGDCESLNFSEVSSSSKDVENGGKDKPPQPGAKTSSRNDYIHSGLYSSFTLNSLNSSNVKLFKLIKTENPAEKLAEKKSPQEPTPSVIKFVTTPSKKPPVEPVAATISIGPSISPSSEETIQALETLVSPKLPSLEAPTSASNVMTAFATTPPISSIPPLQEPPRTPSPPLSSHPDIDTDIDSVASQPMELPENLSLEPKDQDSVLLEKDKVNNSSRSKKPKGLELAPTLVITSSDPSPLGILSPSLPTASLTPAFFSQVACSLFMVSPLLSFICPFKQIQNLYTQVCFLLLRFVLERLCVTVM
Procedure, shortened: as §1

ETV2 = biological target: T10, ETV2 (Homo sapiens, UniProt O00321 1-342); settings: protein: recombinant; tags: N-terminal GST; dsDNA, one strand shown
T10 sequence: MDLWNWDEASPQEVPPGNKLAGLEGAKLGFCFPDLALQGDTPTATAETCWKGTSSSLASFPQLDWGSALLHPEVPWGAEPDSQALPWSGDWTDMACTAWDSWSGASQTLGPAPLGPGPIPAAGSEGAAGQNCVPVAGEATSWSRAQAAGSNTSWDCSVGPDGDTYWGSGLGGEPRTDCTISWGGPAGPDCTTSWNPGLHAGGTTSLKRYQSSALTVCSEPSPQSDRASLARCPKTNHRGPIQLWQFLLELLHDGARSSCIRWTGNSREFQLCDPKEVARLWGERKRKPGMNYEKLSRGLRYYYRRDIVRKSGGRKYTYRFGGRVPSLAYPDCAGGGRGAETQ
Procedure, shortened: as §1

ELF3 = biological target: T11, ELF3 (Homo sapiens, UniProt P78545 1-371); settings: protein: recombinant; tags: N-terminal GST; dsDNA, one strand shown
T11 sequence: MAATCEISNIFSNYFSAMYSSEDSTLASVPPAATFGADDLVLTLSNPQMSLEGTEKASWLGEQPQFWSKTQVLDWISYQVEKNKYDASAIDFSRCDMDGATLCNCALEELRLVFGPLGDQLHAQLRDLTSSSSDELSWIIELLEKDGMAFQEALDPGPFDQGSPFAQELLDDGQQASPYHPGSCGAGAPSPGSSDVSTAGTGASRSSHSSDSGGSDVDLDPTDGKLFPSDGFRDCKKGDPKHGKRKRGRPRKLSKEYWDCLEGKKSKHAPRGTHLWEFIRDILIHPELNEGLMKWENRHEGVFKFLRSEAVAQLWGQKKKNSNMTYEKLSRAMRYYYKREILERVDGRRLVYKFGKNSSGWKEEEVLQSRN
Procedure, shortened: as §1

CRX = CRX (Homo sapiens, UniProt O43186 1-299); settings: protein: recombinant; tags: N-terminal GST; dsDNA, one strand shown
Chain of CRX (O43186 whole entry): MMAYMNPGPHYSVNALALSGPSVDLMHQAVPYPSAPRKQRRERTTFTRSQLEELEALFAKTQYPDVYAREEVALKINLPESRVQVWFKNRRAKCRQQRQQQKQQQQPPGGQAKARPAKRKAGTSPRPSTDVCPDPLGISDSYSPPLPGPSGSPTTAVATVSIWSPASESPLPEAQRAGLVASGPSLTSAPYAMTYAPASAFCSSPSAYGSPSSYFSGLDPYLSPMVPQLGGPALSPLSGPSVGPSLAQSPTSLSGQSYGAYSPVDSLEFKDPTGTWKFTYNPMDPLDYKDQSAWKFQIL
Procedure, shortened: as §1

ETV1 = ETV1 (Homo sapiens, UniProt P50549 1-477); settings: protein: recombinant; tags: N-terminal GST; dsDNA, one strand shown
Chain of ETV1 (P50549 whole entry): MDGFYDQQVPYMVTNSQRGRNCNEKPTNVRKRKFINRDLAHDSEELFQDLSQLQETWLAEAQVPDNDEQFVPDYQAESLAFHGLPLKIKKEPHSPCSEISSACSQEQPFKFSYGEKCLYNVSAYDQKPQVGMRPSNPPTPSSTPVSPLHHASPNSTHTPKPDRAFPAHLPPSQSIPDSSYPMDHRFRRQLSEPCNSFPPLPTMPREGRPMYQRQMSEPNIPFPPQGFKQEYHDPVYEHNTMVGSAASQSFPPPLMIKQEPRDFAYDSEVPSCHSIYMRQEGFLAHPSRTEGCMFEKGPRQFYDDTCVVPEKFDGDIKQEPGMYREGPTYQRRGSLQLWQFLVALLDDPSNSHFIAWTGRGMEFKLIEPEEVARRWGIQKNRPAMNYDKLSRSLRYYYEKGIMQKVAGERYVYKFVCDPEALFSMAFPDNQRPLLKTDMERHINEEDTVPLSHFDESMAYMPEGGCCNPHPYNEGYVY
Procedure, shortened: as §1

With ATACGA the binding signal (FLI1) was 1.09 fold enrichment (6-mer frequency, TF over GST control), the binding signal (ELK1) was 1.12 fold enrichment (6-mer frequency, TF over GST control) and the binding signal (GABPA) was 1.1 fold enrichment (6-mer frequency, TF over GST control). For the same sequence, the binding signal (ERG) was 1.14 fold enrichment (6-mer frequency, TF over GST control), the binding signal (ELF1) was 1.14 fold enrichment (6-mer frequency, TF over GST control) and the binding signal (EHF) was 1.12 fold enrichment (6-mer frequency, TF over GST control). The binding signal (SPI1) was 1.08 fold enrichment (6-mer frequency, TF over GST control), the binding signal (SPIB) was 1.09 fold enrichment (6-mer frequency, TF over GST control) and the binding signal (ELK3) was 1.23 fold enrichment (6-mer frequency, TF over GST control). For the same sequence, the binding signal (FEV) was 1.16 fold enrichment (6-mer frequency, TF over GST control), the binding signal (ETV5) was 1.17 fold enrichment (6-mer frequency, TF over GST control) and the binding signal (HSF1) was 1.22 fold enrichment (6-mer frequency, TF over GST control). The binding signal (SPIC) was 1.01 fold enrichment (6-mer frequency, TF over GST control), the binding signal (ELF4) was 1.21 fold enrichment (6-mer frequency, TF over GST control) and the binding signal (ELK4) was 1.08 fold enrichment (6-mer frequency, TF over GST control). For the same sequence, the binding signal (ETV2) was 1.05 fold enrichment (6-mer frequency, TF over GST control), the binding signal (ELF3) was 1.08 fold enrichment (6-mer frequency, TF over GST control) and the binding signal (CRX) was 1.17 fold enrichment (6-mer frequency, TF over GST control). The binding signal (ETV1) was 1.19 fold enrichment (6-mer frequency, TF over GST control).

From article PMC7862700, “An all-to-all approach to the identification of sequence-specific readers for epigenetic DNA modifications on cytosine”
